# Measured values taken from paper PMC5540273 (PLoS ONE, 2017).
# Test system: AURKB
# Details: concentration: 1 μM, replicates: in singlicate; n = 1
# 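Also: KINOMEscan kinase panel screen.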
row,Structure (SMILES),%Inh [%]
1,Fc1cccc(COc2ccc(Nc3ncnc4cc[nH]c34)cc2Cl)c1,24
2,COc1cc2ncnc(Nc3ccc(OCc4ccccc4Br)c(Cl)c3)c2cc1OC.Cl [GI261590],35
3,CCn1c(-c2ccncc2)nc2cnccc21 [SB-735216],29
4,FC(F)(F)c1ccc(-c2nn3ncccc3c2-c2ccnc(Nc3cccc(C(F)(F)F)c3)n2)cc1 [GW828205],14
5,CNc1nccc(-c2c(-c3ccc(F)cc3)ncn2C2CCN(C)CC2)n1 [SB-222903],0
6,Cl.c1ccc(Cn2ncc3cc(Nc4ncnc5ccccc45)ccc32)cc1 [GW273749],8
7,Cc1ccc(NC(=O)c2cccc(C#N)c2)cc1-c1ccc(C(=O)Nc2ccncc2)cc1 [GSK1398463],12
8,COC(=O)c1c(-c2ccccc2)c2cc(Cl)ccc2c(=O)n1Cc1ccc(S(C)(=O)=O)cc1,12
9,COc1ccc(Nc2nccc(N3CCC(NC(=O)Nc4ccc5c(c4)OCO5)C3)n2)cc1 (centres unmarked) [GSK1379745],13
10,COc1ccc(Nc2nccc(N3CCC(NC(=O)c4cccc(NC(C)=O)c4)C3)n2)cc1 (centres unmarked) [GSK1379732],1
11,Cl.Cn1ccc(-c2cccc(Nc3ccnc4cc(-c5nccs5)ccc34)c2)n1 [GW525701],28
12,c1ccc(-c2ccc3c(-c4ccnc(Nc5ccc6c(c5)OCCO6)n4)cnn3n2)cc1 [GW818941],0
13,O=C(c1ccc(-c2cc(-c3c[nH]nc3-c3ccccn3)ccn2)cc1)N1CCCC1 [GW792479],11
14,Cc1ccc(C)c(NC(=O)NCCNc2ccnc(Nc3ccc(F)cc3)n2)c1 [GSK1379878],0
15,Cn1ccc2ncnc(Nc3ccc(Oc4cccc(Cl)c4)c(Cl)c3)c21,33
16,CCC(CC)(CC)n1cnc2c(N)ncnc21 [SKF-97620],24
17,COc1ccc(NC(=O)c2ccc(-c3cc(-c4nnc(C)o4)ccc3C)cc2)cc1 [GW595885],26
18,CN1CCC(n2cnc(-c3ccc(F)cc3)c2-c2ccnc(NC3CCNCC3)n2)CC1 [SB-229482],40

row,Structure (SMILES),%Inh [%]
1,Cn1ccc2ncnc(Oc3ccc(NC(=O)Nc4cccnc4)c(Cl)c3)c21,47
2,CC(=O)Nc1n[nH]c2ncc(-c3ccccc3)cc12 [SB-548492],17
3,CS(=O)(=O)CCNCc1nc(-c2ccc3ncnc(Nc4ccc(OCc5cccc(F)c5)c(Cl)c4)c3c2)cs1.Cl [GW583340],0
4,O=C(Nc1ccccc1F)NC1CCN(c2ccnc(Nc3ccc(F)cc3)n2)C1 (centres unmarked) [GSK1379722],38
5,Cc1cccc(-c2nc(Nc3ccc4[nH]nnc4c3)c3ccccc3n2)n1 [GW867587],0
6,Clc1cccc(-c2nc(Nc3ccncc3)c3ccccc3n2)c1 [GW873004],17
7,CCCc1ccc(S(=O)(=O)NC2CCN(c3ccnc(Nc4ccc(OC)cc4)n3)C2)cc1 (centres unmarked) [GSK1379737],32
8,CCc1nc(-c2cccc(N(C)S(=O)(=O)c3ccccc3)c2)c(-c2ccnc(Nc3ccc(N4CCN(C(C)=O)CC4)nc3)n2)s1 [GSK1645895],10
9,Nc1n[nH]c2nnc(-c3ccccc3)cc12 [SB-517389],32
10,O=C(Nc1n[nH]c2nc(-c3ccco3)c(Br)cc12)c1ccc(CN2CCCC2)cc1.O=C(O)[C@H](O)[C@@H](O)C(=O)O [SB-742352],0
11,CC(C)(C)OC(=O)NC1CCCN(c2cc(-c3ccc4c(N)n[nH]c4c3)nc(N)n2)C1 (centres unmarked) [GSK2286096],66
12,FC(F)(F)c1cc(Nc2nccc(-c3c(-c4ccc(Cl)cc4)nn4ncccc34)n2)ccc1Cl [GW829351],0
13,O=C(Nc1ccccc1)Nc1ccc(Oc2ccc3nccn3n2)cc1,68
14,COc1ccc(-c2oc3ncnc(N)c3c2-c2ccc(OC)cc2)cc1 [SB-589132],30
15,OCCOCCn1ccc2ncnc(Nc3ccc(Oc4cccc(Cl)c4)c(Cl)c3)c21,0
16,CNc1nccc(-c2c(-c3ccc(F)cc3)ncn2CCCN2CCOCC2)n1 [SB-222516],11
17,NC(=O)c1sc(-n2cnc3ccccc32)cc1OCc1ccccc1F [GSK1024306],0
